From PubChem BioAssay
Shown are actives, neighbours in structure and some others; about 2.3% of the full set was active somewhere.
M1 PAM parental = M1 PAM counterscreen hit in parental CHO-K1 cells. ATP EC20, Fluo-8 calcium fluorescence; 0% at ATP EC20, 100% at ATP max. activation, % at 3 µM. 360,000 compounds, 0.02% hits. AID 602247;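 active = activation above the run cutoff, the mean activation of all test compounds plus 3 SD, cut at about 40% in these data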;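 also: peak over basal fluorescence ratio in a 140 s read after ATP addition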
M1 antag = antagonists of human M1 muscarinic receptor; P11229; CHO-K1 hM1, Fluo-8 calcium fluorescence, ACh EC80 antagonist; inhibition, % at 3 µM; 360,000 compounds, 1.3% hits;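 active = percent inhibition above its own plate's cutoff, namely the mean of that plate's compound wells plus 3 SD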;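 also: peak over basal fluorescence ratio during 140 s after agonist addition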
Target sequence (P11229 whole entry, looked up): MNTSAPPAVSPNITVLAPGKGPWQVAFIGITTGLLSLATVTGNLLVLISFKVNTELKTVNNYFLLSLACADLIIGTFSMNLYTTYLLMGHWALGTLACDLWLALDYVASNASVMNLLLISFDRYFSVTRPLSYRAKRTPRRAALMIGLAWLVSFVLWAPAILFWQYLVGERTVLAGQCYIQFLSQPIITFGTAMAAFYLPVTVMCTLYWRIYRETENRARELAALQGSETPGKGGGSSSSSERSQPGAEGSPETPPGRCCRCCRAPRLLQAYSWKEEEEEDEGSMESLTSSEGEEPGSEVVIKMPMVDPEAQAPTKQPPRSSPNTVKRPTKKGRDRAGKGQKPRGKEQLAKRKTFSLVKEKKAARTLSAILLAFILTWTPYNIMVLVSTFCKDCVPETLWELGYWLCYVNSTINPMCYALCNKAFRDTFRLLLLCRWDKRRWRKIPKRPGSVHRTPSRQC
M1 ag = human M1 muscarinic receptor agonism; CHO-K1 hM1, Fluo-8 calcium fluorescence, agonist mode; 0% DMSO, 100% acetylcholine EC100; 360,000 compounds, 0.33% hits; P11229; AID 588814; activation, % at 3 µM;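 active = activation above the run's mean compound activation plus 3 SD, cut at about 16% in these data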;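 also: peak over basal fluorescence ratio within a 140 s kinetic read after compound addition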
CHRM1 PAM = positive allosteric modulators of human M1 muscarinic receptor; CHO-K1 hM1, Fluo-8 calcium fluorescence, ACh EC20; 0% = ACh EC20, 100% = maximal ACh; P11229; 360,000 compounds, 0.088% hits; activation, % at 3 µM; in the data active = activation above about 19%, passing the limit was not always enough
CHO-K1 Ca antag = M1 antagonist counterscreen hit in parental CHO-K1 cells; ATP-induced calcium, Fluo-8 fluorescence; inhibition, % at 3 µM; 360,000 compounds, 0.6% hits;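 active = inhibition above a per-plate cutoff, the plate's mean sample inhibition plus 3 SD, cut at about 24% in these data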
M1 ag parental = nonselective activator or artifact in parental CHO-K1 cells; 360,000 compounds, 0.48% hits; activation, % at 3 µM; Fluo-8 calcium fluorescence; scaled to maximal ATP response, vehicle zero; in the data active = activation above about 15%;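 also: untransfected CHO-K1 host cells lacking M1 receptor as counterscreen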
Hits are given with their value; ! = not active in a repeat.

How did Cc1ccc(NC(=O)COC(=O)CNC(=O)c2ccc(Br)cc2)c(C)c1 do in these assays?
M1 PAM parental: inactive; M1 antag: inactive; M1 ag: inactive; CHRM1 PAM: inactive; CHO-K1 Ca antag: inactive; M1 ag parental: inactive

How did COc1ccc(CNC(=O)c2cccc3c(-c4cccc(C(N)=O)c4)coc23)cc1OC do in these assays?
M1 PAM parental: inactive; M1 antag: 39; M1 ag: inactive; CHRM1 PAM: inactive; CHO-K1 Ca antag: 26; M1 ag parental: inactive

How did O=C(NC1CC1)c1cccc(NC(=O)c2cc(S(=O)(=O)N3CCOCC3)ccc2Cl)c1 do in these assays?
M1 PAM parental: inactive; M1 antag: inactive; M1 ag: inactive; CHRM1 PAM: inactive; CHO-K1 Ca antag: inactive; M1 ag parental: inactive

Results for Cc1onc(-c2ccccc2)c1-c1nnc(CN2CCN(S(=O)(=O)c3ccccc3)CC2)o1 ?
M1 PAM parental: inactive; M1 antag: inactive; M1 ag: inactive; CHRM1 PAM: inactive; CHO-K1 Ca antag: inactive; M1 ag parental: inactive

What do the screens show for `COc1c2ccccc2nn1C(C)C`?
M1 PAM parental: inactive; CHO-K1 Ca antag: inactive; M1 ag parental: inactive

Results for CCOC(=O)c1sc(=S)n(-c2cccc(C(F)(F)F)c2)c1SC ?
M1 PAM parental: inactive; M1 antag: inactive; M1 ag: inactive; CHRM1 PAM: inactive; CHO-K1 Ca antag: inactive; M1 ag parental: inactive

What do the screens show for `CNCCCC1Sc2ccccc2Oc2ccccc21` (stereo not drawn)?
M1 PAM parental: inactive; M1 antag: 33; M1 ag: inactive; CHRM1 PAM: inactive; CHO-K1 Ca antag: inactive; M1 ag parental: inactive

What do the screens show for `Cn1c(SCC(N)=O)nnc1C1CCN(S(=O)(=O)c2ccccc2C(F)(F)F)CC1`?
M1 PAM parental: inactive; M1 antag: inactive; M1 ag: inactive; CHRM1 PAM: inactive; CHO-K1 Ca antag: inactive; M1 ag parental: inactive

Results for Cc1ccc(CS(=O)(=O)c2ncc(Cl)c(C(=O)Nc3ccc(OC(F)F)cc3)n2)cc1 ?
M1 PAM parental: inactive; M1 antag: inactive; M1 ag: inactive; CHRM1 PAM: inactive; CHO-K1 Ca antag: 24; M1 ag parental: inactive

How did CCOC(=O)C1=C(CC)Nc2ccccc2N=C1NC(=O)c1cc(C)on1 do in these assays?
M1 PAM parental: inactive; M1 antag: inactive; M1 ag: inactive; CHRM1 PAM: inactive; CHO-K1 Ca antag: inactive; M1 ag parental: inactive

What do the screens show for `COc1ccccc1C(CNC(=O)c1cccc(S(=O)(=O)NCc2ccccc2)c1)N(C)C` (stereo not drawn)?
M1 PAM parental: inactive; M1 antag: 49.9; M1 ag: inactive; CHRM1 PAM: inactive; CHO-K1 Ca antag: inactive; M1 ag parental: inactive

Results for C#CC(C)OCC1CNC(=S)O1 (stereo not drawn) ?
M1 PAM parental: inactive; M1 antag: inactive; M1 ag: inactive; CHRM1 PAM: inactive; CHO-K1 Ca antag: inactive; M1 ag parental: inactive

What do the screens show for `Cc1cn([C@H]2C[C@H](O)[C@@H](CCC(=O)NC(c3ccccc3)c3ccccc3)O2)c(=O)[nH]c1=O`?
M1 PAM parental: inactive; M1 antag: inactive; M1 ag: inactive; CHRM1 PAM: inactive; CHO-K1 Ca antag: inactive; M1 ag parental: inactive

How did CC1=CC(C)(C)N(C(=O)CCl)c2cc(C)ccc21 do in these assays?
M1 PAM parental: inactive; M1 antag: inactive; M1 ag: inactive; CHRM1 PAM: inactive; CHO-K1 Ca antag: inactive; M1 ag parental: inactive

What do the screens show for `O=C(Nc1ccccc1SC(=O)c1ccccc1)c1ccccc1`?
M1 PAM parental: inactive; M1 antag: inactive; M1 ag: inactive; CHRM1 PAM: inactive; CHO-K1 Ca antag: inactive; M1 ag parental: inactive

What do the screens show for `Cc1ccc(NC(=O)CSCC(=O)Nc2cc(S(=O)(=O)N3CCOCC3)ccc2OC(C)C)cc1`?
M1 PAM parental: inactive; M1 antag: inactive; M1 ag: inactive; CHRM1 PAM: inactive; CHO-K1 Ca antag: inactive; M1 ag parental: inactive

Results for COCOc1ccc(/C=C/C(=O)c2c(O)cc(OCOC)cc2OCOC)cc1 ?
M1 PAM parental: inactive; M1 antag: inactive; M1 ag: inactive; CHRM1 PAM: inactive; CHO-K1 Ca antag: inactive; M1 ag parental: inactive

How did COc1ccc(C(=O)NC(=S)NNC(=O)[C@H]2C[C@@H]2c2ccccc2)cc1OC do in these assays?
M1 PAM parental: inactive; M1 antag: inactive; M1 ag: 19; CHRM1 PAM: inactive; CHO-K1 Ca antag: inactive; M1 ag parental: inactive

What do the screens show for `Cc1cccc(N2CCN(C(=O)C3CC(=O)N(c4ccc5c(c4)OCCO5)C3)CC2C)c1` (stereo not drawn)?
M1 PAM parental: inactive; M1 antag: 30; M1 ag: inactive; CHRM1 PAM: inactive; CHO-K1 Ca antag: inactive; M1 ag parental: inactive

What do the screens show for `CC(C)Cn1c(N)c(/C=N/NC(=O)c2ccc(Cl)cc2)c(=O)n(C)c1=O`?
M1 PAM parental: inactive; M1 antag: inactive; M1 ag: inactive; CHRM1 PAM: inactive; CHO-K1 Ca antag: inactive; M1 ag parental: inactive

What do the screens show for `CC(NC(=O)c1cccs1)c1nnc(SCc2ccc(Cl)cc2Cl)n1C` (stereo not drawn)?
M1 PAM parental: inactive; M1 antag: inactive; M1 ag: inactive; CHRM1 PAM: inactive; CHO-K1 Ca antag: inactive; M1 ag parental: inactive

How did Cc1cccc(Nc2nc(N)nc(CCl)n2)c1 do in these assays?
M1 PAM parental: inactive; M1 antag: inactive; M1 ag: inactive; CHRM1 PAM: inactive; CHO-K1 Ca antag: inactive; M1 ag parental: 20

How did CCOc1ccc(-c2c(C(=O)N/N=C(\C)c3cccs3)nnn2-c2nonc2N)cc1 do in these assays?
M1 PAM parental: inactive; M1 antag: inactive; M1 ag: inactive; CHRM1 PAM: inactive; CHO-K1 Ca antag: inactive; M1 ag parental: inactive

How did CN1C[C@@H]2C(c3ccc(C(F)(F)F)cc3)C3(c4cccnc4)CC2(C3)[C@H]1c1ccccc1 (stereo partly drawn) do in these assays?
M1 PAM parental: inactive; M1 antag: 32; M1 ag: inactive; CHRM1 PAM: inactive; CHO-K1 Ca antag: inactive; M1 ag parental: inactive

What do the screens show for `Cc1cccc(OCC(=O)OCC(=O)Nc2sccc2C(N)=O)c1`?
M1 PAM parental: inactive; M1 antag: inactive; M1 ag: inactive; CHRM1 PAM: inactive; CHO-K1 Ca antag: inactive; M1 ag parental: 20

Results for COc1ccc(N(C)S(=O)(=O)c2cccc(C(=O)Nc3ccc(-n4cnnn4)cc3)c2)cc1 ?
M1 PAM parental: inactive; M1 antag: 29; M1 ag: inactive; CHRM1 PAM: inactive; CHO-K1 Ca antag: inactive; M1 ag parental: inactive

What do the screens show for `Brc1ccc(-c2cnc3n2CCCC3)cc1`?
M1 PAM parental: inactive; M1 antag: inactive; M1 ag: inactive; CHRM1 PAM: inactive; CHO-K1 Ca antag: inactive; M1 ag parental: inactive

How did COc1ccc(OC)c(CNc2ncc(-c3cccc([N+](=O)[O-])c3)n2C)c1 do in these assays?
M1 PAM parental: inactive; M1 antag: 45; M1 ag: inactive; CHRM1 PAM: inactive; CHO-K1 Ca antag: inactive; M1 ag parental: inactive

How did C=CC(=O)Nc1ccc(CN2C(=O)N(c3c(Cl)c(OC)cc(OC)c3Cl)Cc3cnc(NCCCCN(CC)CC)nc32)cc1 do in these assays?
M1 PAM parental: inactive; M1 antag: 38.8; M1 ag: inactive; CHRM1 PAM: inactive; CHO-K1 Ca antag: inactive; M1 ag parental: inactive
